# Assay results reported in PMC7862700, “An all-to-all approach to the identification of sequence-specific readers for epigenetic DNA modifications on cytosine”.
# Key:
# Test in all cases: DAPPL (digital affinity profiling via proximity ligation, sequencing); 10 mM Tris-HCl pH 7.5, 50 mM NaCl, 1 mM DTT, 4% glycerol, room temperature, 30 min; GST-TFs on glutathione beads, 16-mer random dsDNA library, 0.1% formaldehyde crosslink after washing; high values mean tight binding
# Settings in all cases: protein: recombinant; tags: N-terminal GST; dsDNA, one strand shown
# [1] = target: T1, FLI1 (Homo sapiens, UniProt Q01543 1-452)
# T1 sequence: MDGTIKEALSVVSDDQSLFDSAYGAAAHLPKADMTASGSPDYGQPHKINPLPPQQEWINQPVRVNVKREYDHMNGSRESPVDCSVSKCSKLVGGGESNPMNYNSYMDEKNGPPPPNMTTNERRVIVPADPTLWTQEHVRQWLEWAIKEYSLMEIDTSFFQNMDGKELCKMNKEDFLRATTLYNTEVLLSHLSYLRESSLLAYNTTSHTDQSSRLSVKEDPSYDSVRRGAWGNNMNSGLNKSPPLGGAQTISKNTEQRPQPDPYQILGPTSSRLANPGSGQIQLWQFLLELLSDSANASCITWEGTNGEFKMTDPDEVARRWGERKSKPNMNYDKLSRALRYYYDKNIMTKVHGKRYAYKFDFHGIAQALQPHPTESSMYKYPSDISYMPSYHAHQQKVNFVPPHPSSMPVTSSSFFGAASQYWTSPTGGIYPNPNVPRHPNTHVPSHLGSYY
# Method in brief: (§1)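 Human transcription factors were made in yeast as GST fusions, captured on glutathione beads and barcoded with DNA. With a tag-only sample included, the pool was incubated with 200 nmole of a random double-stranded 16-mer DNA library in Tris/NaCl/DTT/glycerol buffer at room temperature for 30 min, then crosslinked with 0.1% formaldehyde after washing, ligated by proximity, amplified and sequenced. For binding signal, each hexamer's read frequency for a factor is divided by its frequency for the tag-only sample.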
# [2] = target: ELF1 (Homo sapiens, UniProt P32519 1-619)
# Sequence of ELF1 (P32519 whole entry): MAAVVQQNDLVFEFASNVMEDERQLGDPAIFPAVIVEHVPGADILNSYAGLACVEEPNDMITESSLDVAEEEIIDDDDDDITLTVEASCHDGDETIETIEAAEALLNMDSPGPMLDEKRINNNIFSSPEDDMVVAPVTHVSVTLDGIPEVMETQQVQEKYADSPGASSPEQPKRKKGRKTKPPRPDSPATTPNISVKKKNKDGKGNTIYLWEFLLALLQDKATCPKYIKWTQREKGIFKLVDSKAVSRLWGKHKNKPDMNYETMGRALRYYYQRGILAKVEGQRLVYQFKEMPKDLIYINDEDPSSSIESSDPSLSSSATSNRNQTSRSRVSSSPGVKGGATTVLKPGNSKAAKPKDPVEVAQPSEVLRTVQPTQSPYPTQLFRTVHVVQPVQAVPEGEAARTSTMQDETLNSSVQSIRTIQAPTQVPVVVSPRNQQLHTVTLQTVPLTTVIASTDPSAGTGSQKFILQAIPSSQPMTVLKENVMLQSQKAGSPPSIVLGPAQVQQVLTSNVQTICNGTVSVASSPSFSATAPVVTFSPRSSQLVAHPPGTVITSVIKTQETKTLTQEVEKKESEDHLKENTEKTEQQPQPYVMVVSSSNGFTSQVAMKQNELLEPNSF
# Method in brief: as §1
# [3] = target: SPIB (Homo sapiens, UniProt Q01892 1-262)
# Sequence of SPIB (Q01892 whole entry): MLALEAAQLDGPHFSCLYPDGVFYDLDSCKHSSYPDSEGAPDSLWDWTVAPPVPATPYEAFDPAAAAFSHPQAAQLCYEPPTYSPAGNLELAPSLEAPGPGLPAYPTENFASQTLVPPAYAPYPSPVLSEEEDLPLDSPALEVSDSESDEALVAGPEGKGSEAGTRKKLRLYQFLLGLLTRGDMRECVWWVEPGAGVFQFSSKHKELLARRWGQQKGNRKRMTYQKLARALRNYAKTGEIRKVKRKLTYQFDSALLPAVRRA
# Method in brief: as §1
# [4] = target: T2, SPIC (Homo sapiens, UniProt Q8N5J4 1-248)
# T2 sequence: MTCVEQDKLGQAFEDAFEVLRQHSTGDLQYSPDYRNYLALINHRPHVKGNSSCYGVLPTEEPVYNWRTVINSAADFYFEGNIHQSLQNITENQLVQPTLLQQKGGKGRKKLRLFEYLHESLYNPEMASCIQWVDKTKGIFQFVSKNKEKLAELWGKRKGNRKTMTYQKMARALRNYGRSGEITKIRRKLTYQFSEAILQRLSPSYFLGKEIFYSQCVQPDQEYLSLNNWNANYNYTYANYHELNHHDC
# Method in brief: as §1
# [5] = target: ELF4 (Homo sapiens, UniProt Q99607 1-663)
# Sequence of ELF4 (Q99607 whole entry): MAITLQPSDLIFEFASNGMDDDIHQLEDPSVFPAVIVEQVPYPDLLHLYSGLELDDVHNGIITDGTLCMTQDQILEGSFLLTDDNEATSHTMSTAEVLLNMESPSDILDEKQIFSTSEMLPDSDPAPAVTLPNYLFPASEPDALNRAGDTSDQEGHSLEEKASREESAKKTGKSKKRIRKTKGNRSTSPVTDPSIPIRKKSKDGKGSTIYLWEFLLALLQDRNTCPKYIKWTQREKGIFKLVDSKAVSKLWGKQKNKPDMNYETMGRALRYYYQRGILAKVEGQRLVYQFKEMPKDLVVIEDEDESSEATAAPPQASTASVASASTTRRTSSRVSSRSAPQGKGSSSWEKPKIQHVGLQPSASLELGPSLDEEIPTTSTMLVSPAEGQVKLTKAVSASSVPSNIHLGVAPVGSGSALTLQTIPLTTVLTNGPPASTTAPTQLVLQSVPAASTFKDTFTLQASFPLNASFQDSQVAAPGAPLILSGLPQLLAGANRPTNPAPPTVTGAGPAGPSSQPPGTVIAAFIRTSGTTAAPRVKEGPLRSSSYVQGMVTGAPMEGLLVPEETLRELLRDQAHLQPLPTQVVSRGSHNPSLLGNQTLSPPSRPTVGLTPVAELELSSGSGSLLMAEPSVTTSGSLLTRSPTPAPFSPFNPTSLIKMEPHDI
# Method in brief: as §1
# [6] = target: T3, ELF3 (Homo sapiens, UniProt P78545 1-371)
# T3 sequence: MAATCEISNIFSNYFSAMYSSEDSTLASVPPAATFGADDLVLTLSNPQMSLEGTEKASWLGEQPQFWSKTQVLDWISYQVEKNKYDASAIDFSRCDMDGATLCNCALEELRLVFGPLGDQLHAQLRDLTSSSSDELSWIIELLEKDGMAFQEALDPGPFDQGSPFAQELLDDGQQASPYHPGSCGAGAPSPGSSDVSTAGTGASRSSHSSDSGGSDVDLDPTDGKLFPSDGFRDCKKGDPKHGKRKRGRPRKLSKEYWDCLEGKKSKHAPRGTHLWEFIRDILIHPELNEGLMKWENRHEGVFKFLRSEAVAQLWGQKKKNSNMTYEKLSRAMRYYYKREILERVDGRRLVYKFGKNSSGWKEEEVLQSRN
# Method in brief: as §1
# [7] = target: T4, ERF (Homo sapiens, UniProt P50548 1-548)
# T4 sequence: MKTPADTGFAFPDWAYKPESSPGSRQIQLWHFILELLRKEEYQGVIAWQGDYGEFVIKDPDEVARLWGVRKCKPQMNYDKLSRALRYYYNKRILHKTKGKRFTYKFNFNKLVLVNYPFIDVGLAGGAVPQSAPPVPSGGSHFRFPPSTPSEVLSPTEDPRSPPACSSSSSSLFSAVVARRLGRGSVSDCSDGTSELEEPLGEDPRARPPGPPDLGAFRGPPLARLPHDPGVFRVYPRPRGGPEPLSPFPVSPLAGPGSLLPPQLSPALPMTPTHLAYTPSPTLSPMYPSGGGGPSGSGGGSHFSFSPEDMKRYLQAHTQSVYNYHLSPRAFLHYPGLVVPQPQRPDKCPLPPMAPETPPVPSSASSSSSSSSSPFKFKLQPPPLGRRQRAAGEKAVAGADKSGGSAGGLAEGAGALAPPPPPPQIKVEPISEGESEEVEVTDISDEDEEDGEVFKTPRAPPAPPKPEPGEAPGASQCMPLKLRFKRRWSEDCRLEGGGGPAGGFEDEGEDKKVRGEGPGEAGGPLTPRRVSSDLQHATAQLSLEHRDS
# Method in brief: as §1
# [8] = target: T5, ETV7 (Homo sapiens, UniProt Q9Y603 1-341)
# T5 sequence: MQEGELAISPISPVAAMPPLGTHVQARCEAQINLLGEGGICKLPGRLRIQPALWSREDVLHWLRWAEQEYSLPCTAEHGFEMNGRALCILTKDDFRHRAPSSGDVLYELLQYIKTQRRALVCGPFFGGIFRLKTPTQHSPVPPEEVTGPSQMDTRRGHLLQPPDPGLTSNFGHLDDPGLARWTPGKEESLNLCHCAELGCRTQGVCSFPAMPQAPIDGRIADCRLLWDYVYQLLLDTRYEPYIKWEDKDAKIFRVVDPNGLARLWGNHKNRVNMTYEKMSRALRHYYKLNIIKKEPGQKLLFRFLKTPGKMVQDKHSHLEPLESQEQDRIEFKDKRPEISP
# Method in brief: as §1
# [9] = target: ETV6 (Homo sapiens, UniProt P41212 1-452)
# Sequence of ETV6 (P41212 whole entry): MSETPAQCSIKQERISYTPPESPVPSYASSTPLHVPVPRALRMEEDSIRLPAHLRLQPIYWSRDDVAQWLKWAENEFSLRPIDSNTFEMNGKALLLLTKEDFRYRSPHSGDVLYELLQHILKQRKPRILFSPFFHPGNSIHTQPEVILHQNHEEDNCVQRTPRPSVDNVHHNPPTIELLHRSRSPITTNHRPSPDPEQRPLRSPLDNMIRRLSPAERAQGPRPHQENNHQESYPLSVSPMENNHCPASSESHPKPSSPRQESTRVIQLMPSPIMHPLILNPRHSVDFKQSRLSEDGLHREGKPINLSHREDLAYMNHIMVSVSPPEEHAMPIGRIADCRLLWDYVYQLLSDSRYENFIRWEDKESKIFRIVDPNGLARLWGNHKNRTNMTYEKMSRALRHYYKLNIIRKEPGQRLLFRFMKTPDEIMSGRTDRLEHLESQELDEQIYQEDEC
# Method in brief: as §1
# [10] = target: T6, ELK1 (Homo sapiens, UniProt P19419 1-428)
# T6 sequence: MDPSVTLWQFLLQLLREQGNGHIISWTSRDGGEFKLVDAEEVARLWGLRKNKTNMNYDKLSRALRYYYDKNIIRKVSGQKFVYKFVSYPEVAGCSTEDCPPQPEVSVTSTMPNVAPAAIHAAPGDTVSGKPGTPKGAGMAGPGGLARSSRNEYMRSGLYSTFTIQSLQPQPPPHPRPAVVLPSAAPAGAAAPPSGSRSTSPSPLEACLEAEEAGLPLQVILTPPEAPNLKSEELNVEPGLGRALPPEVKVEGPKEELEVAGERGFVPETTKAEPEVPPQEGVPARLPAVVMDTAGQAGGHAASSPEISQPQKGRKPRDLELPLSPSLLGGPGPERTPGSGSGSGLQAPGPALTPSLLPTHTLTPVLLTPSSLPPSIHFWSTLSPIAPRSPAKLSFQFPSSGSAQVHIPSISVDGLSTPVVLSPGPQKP
# Method in brief: as §1
# [11] = target: T7, ETV2 (Homo sapiens, UniProt O00321 1-342)
# T7 sequence: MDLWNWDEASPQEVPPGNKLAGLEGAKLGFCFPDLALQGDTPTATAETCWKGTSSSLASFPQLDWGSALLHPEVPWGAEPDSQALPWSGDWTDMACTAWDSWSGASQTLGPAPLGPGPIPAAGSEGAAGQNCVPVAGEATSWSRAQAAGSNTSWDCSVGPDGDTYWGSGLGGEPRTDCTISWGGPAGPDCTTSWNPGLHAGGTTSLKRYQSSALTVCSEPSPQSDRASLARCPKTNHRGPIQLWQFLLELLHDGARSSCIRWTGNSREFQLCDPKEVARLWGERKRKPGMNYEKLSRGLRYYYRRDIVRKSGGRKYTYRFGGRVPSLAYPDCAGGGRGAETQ
# Method in brief: as §1
# [12] = target: T8, ETV3L (Homo sapiens, UniProt Q6ZN32 1-361)
# T8 sequence: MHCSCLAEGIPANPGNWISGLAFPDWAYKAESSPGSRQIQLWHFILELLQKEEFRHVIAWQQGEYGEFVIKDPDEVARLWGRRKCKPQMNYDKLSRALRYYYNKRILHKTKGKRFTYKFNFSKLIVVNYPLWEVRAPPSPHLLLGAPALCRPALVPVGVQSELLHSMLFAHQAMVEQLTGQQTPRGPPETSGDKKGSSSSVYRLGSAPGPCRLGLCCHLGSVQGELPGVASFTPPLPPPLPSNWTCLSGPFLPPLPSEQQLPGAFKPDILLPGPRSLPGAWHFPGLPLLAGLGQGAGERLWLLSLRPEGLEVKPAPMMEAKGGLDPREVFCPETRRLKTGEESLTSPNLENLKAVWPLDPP
# Method in brief: as §1
# [13] = target: T9, GABPA (Homo sapiens, UniProt Q06546 1-454)
# T9 sequence: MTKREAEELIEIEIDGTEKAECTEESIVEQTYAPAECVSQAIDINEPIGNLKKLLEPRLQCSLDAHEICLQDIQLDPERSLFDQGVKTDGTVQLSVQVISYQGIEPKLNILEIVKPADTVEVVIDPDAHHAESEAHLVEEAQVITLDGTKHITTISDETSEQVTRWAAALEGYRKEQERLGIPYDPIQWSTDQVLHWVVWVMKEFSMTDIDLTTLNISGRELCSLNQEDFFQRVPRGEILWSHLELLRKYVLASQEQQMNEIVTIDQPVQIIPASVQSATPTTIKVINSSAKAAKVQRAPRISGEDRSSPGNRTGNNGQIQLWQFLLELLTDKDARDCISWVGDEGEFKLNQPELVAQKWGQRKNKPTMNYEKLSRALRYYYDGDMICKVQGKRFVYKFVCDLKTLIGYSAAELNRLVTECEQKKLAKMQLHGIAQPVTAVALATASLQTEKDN
# Method in brief: as §1
# [14] = target: T10, ELK4 (Homo sapiens, UniProt P28324-2 1-405)
# T10 sequence: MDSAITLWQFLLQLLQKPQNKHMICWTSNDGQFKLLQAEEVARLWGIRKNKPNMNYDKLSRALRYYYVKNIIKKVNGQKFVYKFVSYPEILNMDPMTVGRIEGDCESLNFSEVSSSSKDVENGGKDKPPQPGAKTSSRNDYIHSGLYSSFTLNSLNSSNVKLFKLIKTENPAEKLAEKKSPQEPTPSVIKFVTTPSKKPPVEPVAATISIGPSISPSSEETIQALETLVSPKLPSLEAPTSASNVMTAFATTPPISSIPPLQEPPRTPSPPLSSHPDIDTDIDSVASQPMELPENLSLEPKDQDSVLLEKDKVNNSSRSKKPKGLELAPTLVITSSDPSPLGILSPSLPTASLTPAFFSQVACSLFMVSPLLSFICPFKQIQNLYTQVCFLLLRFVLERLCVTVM
# Method in brief: as §1
# [15] = target: ETV1 (Homo sapiens, UniProt P50549 1-477)
# Sequence of ETV1 (P50549 whole entry): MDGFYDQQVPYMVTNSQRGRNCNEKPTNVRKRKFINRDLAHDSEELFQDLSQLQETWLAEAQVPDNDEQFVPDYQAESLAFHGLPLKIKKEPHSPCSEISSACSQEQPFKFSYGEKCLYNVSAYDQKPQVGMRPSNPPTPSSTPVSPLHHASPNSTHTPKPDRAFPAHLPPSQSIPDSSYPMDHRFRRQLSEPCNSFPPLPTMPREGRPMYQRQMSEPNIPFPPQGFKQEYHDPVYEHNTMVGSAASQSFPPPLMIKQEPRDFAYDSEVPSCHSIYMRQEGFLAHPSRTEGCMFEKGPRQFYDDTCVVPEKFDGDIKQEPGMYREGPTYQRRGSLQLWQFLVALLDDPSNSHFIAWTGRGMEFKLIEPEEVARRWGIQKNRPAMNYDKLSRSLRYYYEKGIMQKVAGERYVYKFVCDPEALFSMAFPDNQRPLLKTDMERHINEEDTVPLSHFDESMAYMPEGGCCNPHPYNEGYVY
# Method in brief: as §1
# [16] = target: T11, ETS2 (Homo sapiens, UniProt P15036 1-469)
# T11 sequence: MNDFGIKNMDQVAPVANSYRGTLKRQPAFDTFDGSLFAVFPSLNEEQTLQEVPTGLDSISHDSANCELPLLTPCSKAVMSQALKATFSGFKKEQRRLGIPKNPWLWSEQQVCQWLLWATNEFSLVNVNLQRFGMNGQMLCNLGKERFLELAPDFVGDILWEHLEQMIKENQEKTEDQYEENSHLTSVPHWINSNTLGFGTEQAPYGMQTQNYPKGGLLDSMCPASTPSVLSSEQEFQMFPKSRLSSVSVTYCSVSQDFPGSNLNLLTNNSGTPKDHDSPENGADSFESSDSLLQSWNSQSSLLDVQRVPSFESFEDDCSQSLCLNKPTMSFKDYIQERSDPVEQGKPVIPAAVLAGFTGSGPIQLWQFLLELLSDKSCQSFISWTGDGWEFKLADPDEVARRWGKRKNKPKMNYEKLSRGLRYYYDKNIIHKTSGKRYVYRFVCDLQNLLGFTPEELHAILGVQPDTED
# Method in brief: as §1
Sequence,binding signal [1],binding signal [2],binding signal [3],binding signal [4],binding signal [5],binding signal [6],binding signal [7],binding signal [8],binding signal [9],binding signal [10],binding signal [11],binding signal [12],binding signal [13],binding signal [14],binding signal [15],binding signal [16]
AATGTG,"1.04 fold enrichment (6-mer frequency, TF over GST control)","1 fold enrichment (6-mer frequency, TF over GST control)","1 fold enrichment (6-mer frequency, TF over GST control)","1.02 fold enrichment (6-mer frequency, TF over GST control)","1.03 fold enrichment (6-mer frequency, TF over GST control)","1.07 fold enrichment (6-mer frequency, TF over GST control)","1.01 fold enrichment (6-mer frequency, TF over GST control)","1.02 fold enrichment (6-mer frequency, TF over GST control)","1.01 fold enrichment (6-mer frequency, TF over GST control)",–,–,–,–,–,–,–
CGGCCC,"1.05 fold enrichment (6-mer frequency, TF over GST control)","1.01 fold enrichment (6-mer frequency, TF over GST control)","1.07 fold enrichment (6-mer frequency, TF over GST control)",–,"1.03 fold enrichment (6-mer frequency, TF over GST control)",–,"1.01 fold enrichment (6-mer frequency, TF over GST control)","1.05 fold enrichment (6-mer frequency, TF over GST control)",–,"1.03 fold enrichment (6-mer frequency, TF over GST control)","1.19 fold enrichment (6-mer frequency, TF over GST control)",–,–,–,–,–
GCGTTG,"1.1 fold enrichment (6-mer frequency, TF over GST control)","1.01 fold enrichment (6-mer frequency, TF over GST control)",–,"1.03 fold enrichment (6-mer frequency, TF over GST control)",–,–,"1.12 fold enrichment (6-mer frequency, TF over GST control)","1.01 fold enrichment (6-mer frequency, TF over GST control)",–,–,"1.01 fold enrichment (6-mer frequency, TF over GST control)","1.03 fold enrichment (6-mer frequency, TF over GST control)",–,–,–,–
ATGCGT,"1.06 fold enrichment (6-mer frequency, TF over GST control)",–,"1.03 fold enrichment (6-mer frequency, TF over GST control)","1.07 fold enrichment (6-mer frequency, TF over GST control)",–,"1.07 fold enrichment (6-mer frequency, TF over GST control)","1.01 fold enrichment (6-mer frequency, TF over GST control)","1.16 fold enrichment (6-mer frequency, TF over GST control)",–,–,"1.18 fold enrichment (6-mer frequency, TF over GST control)","1.1 fold enrichment (6-mer frequency, TF over GST control)","1.07 fold enrichment (6-mer frequency, TF over GST control)","1.15 fold enrichment (6-mer frequency, TF over GST control)","1.02 fold enrichment (6-mer frequency, TF over GST control)","1.02 fold enrichment (6-mer frequency, TF over GST control)"
